This note sets out measurements from paper PMC7862700, “An all-to-all approach to the identification of sequence-specific readers for epigenetic DNA modifications on cytosine”.

Holding throughout (experiment): DAPPL (digital affinity profiling via proximity ligation, sequencing); 10 mM Tris-HCl pH 7.5, 50 mM NaCl, 1 mM DTT, 4% glycerol, room temperature, 30 min; GST-TFs on glutathione beads, 16-mer random dsDNA library, 0.1% formaldehyde crosslink after washing; high values mean tight binding
One assay has as its target T1, FLI1 (Homo sapiens, UniProt Q01543 1-452).
T1 sequence: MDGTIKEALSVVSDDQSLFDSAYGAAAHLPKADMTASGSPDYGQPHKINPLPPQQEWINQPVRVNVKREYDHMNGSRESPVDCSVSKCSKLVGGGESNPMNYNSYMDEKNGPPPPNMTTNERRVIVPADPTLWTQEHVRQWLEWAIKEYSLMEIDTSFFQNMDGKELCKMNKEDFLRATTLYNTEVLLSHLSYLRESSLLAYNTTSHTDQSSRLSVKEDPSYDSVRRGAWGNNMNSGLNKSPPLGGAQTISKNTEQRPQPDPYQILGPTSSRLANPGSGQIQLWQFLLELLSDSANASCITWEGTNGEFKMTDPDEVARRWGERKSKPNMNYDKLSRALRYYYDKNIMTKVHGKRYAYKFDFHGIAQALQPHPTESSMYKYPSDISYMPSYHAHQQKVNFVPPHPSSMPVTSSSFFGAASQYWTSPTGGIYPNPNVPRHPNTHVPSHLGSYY
The settings on record: protein: recombinant; tags: N-terminal GST; dsDNA, one strand shown. In short, it runs like this:
(§1)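 Beads coated with glutathione captured GST-fused human transcription factors that had been expressed in yeast, and the factors were then given DNA barcodes and pooled with a tag-only sample. The pools were incubated with 200 nmole of a random double-stranded 16-mer DNA library in Tris/NaCl/DTT/glycerol buffer for 30 min at room temperature, washed, crosslinked with 0.1% formaldehyde and proximity-ligated with BsaI/T4 ligase at 37 °C for 1 h. PCR amplification and Illumina NextSeq500 sequencing came last. Binding signal is each hexamer's read frequency for a factor divided by its frequency for the tag-only sample.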

A further assay addresses T2, ELK1 (Homo sapiens, UniProt P19419 1-428).
T2 sequence: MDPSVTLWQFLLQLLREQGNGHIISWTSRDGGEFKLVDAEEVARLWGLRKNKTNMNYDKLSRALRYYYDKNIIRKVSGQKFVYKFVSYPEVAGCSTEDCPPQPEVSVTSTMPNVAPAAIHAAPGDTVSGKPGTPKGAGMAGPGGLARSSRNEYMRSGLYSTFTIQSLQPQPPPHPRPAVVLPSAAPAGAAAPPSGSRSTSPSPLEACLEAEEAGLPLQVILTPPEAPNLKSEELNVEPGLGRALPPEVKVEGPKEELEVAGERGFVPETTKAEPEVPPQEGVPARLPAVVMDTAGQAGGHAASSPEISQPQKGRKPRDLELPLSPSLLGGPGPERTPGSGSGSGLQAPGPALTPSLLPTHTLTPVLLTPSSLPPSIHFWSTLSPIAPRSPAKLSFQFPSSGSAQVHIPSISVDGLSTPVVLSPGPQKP
The settings on record: protein: recombinant; tags: N-terminal GST; dsDNA, one strand shown. In short, it runs like this: as §1

A further assay deals with T3, GABPA (Homo sapiens, UniProt Q06546 1-454).
T3 sequence: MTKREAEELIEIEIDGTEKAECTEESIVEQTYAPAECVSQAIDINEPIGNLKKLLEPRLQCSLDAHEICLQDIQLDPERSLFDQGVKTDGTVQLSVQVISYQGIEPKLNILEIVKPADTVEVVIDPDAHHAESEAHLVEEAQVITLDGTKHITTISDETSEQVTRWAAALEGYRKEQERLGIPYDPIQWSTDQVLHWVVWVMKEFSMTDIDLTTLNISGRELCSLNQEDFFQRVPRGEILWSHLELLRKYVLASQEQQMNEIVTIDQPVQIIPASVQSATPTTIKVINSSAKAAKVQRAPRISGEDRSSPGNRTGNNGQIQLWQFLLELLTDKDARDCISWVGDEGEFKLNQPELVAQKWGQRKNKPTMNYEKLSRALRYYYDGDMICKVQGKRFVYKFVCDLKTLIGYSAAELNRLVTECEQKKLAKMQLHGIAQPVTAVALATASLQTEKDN
The settings on record: protein: recombinant; tags: N-terminal GST; dsDNA, one strand shown. The gist of the method: as §1

The target in the next assay is T4, ERG (Homo sapiens, UniProt P11308 1-479).
T4 sequence: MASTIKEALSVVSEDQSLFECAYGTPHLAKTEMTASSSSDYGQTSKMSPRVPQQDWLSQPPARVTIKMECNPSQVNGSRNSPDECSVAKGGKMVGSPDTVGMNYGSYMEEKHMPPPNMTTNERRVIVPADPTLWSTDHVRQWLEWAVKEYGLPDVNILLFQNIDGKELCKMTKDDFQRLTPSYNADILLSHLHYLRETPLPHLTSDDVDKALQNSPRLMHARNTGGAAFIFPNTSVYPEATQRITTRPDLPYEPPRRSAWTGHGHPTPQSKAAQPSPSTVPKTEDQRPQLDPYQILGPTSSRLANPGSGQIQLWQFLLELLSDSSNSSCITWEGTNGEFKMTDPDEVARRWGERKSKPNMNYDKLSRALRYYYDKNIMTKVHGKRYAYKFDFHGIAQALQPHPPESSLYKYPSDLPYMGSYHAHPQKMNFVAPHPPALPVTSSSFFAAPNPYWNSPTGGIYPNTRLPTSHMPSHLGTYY
The settings on record: protein: recombinant; tags: N-terminal GST; dsDNA, one strand shown. The gist of the method: as §1

The next assay concerns the target ELF1 (Homo sapiens, UniProt P32519 1-619). The settings on record: protein: recombinant; tags: N-terminal GST; dsDNA, one strand shown. The gist of the method:
as §1

The next assay addresses T5, EHF (Homo sapiens, UniProt Q9NZC4 1-300).
T5 sequence: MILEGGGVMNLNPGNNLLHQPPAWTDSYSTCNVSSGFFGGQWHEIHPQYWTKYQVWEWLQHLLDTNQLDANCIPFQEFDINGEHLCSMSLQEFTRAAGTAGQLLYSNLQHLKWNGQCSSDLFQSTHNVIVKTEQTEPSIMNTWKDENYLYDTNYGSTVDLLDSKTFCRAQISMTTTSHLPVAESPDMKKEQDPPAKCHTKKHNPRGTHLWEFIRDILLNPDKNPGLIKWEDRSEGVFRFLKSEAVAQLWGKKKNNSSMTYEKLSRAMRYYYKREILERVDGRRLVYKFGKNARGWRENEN
The settings on record: protein: recombinant; tags: N-terminal GST; dsDNA, one strand shown. In short, it runs like this:
as §1

A further assay has as its target SPI1 (Homo sapiens, UniProt P17947 1-270). The settings on record: protein: recombinant; tags: N-terminal GST; dsDNA, one strand shown. In short, it runs like this: as §1
The target of the next assay is SPIB (Homo sapiens, UniProt Q01892 1-262). The settings on record: protein: recombinant; tags: N-terminal GST; dsDNA, one strand shown. In short, it runs like this: as §1
The next assay addresses T6, ELK3 (Homo sapiens, UniProt P41970 1-407).
T6 sequence: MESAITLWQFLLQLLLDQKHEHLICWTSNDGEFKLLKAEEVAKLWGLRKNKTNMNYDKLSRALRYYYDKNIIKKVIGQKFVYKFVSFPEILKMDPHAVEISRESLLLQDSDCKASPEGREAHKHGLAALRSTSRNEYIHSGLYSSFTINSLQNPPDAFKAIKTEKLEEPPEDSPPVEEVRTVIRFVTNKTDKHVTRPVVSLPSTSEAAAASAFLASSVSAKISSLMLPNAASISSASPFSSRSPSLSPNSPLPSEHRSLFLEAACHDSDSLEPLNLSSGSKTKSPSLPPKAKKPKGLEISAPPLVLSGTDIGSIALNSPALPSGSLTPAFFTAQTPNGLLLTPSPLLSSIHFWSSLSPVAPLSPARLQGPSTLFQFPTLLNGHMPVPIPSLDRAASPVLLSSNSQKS
The settings on record: protein: recombinant; tags: N-terminal GST; dsDNA, one strand shown. In short, it runs like this: as §1

The target of a further assay is T7, FEV (Homo sapiens, UniProt Q99581 1-238).
T7 sequence: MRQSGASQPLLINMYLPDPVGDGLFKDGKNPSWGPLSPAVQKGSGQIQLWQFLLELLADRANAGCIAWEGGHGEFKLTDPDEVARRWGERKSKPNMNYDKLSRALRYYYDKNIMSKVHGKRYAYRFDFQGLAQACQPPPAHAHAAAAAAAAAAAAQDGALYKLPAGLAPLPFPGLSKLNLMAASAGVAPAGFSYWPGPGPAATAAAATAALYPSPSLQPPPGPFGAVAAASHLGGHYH
The settings on record: protein: recombinant; tags: N-terminal GST; dsDNA, one strand shown. In short, it runs like this: as §1

In the next assay the target is ETV5 (Homo sapiens, UniProt P41161 1-510). The settings on record: protein: recombinant; tags: N-terminal GST; dsDNA, one strand shown. In short, it runs like this: as §1
Another assay deals with HSF1 (Homo sapiens, UniProt Q00613 1-529). The settings on record: protein: recombinant; tags: N-terminal GST; chain copies: 3; dsDNA, one strand shown. The gist of the method:
as §1

In a further assay the target is T8, SPIC (Homo sapiens, UniProt Q8N5J4 1-248).
T8 sequence: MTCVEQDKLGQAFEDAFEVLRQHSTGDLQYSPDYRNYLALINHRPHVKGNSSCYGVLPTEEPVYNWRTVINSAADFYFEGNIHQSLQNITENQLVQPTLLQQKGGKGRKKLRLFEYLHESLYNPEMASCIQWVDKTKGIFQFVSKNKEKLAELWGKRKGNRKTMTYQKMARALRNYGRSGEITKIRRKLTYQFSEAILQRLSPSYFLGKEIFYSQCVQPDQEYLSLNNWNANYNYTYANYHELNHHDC
The settings on record: protein: recombinant; tags: N-terminal GST; dsDNA, one strand shown. The gist of the method: as §1

The target of another assay is ELF4 (Homo sapiens, UniProt Q99607 1-663). The settings on record: protein: recombinant; tags: N-terminal GST; dsDNA, one strand shown. In short, it runs like this: as §1
A further assay deals with T9, ELF3 (Homo sapiens, UniProt P78545 1-371).
T9 sequence: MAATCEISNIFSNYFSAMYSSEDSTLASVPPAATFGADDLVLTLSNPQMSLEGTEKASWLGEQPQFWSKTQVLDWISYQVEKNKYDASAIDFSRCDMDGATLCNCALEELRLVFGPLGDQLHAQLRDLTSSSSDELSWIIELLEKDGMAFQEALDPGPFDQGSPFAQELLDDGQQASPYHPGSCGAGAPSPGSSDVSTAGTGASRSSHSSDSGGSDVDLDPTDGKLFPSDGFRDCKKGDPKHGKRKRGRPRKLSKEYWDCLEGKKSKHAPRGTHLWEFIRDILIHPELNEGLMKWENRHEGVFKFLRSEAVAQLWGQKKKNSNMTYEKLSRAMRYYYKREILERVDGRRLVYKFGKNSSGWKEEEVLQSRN
The settings on record: protein: recombinant; tags: N-terminal GST; dsDNA, one strand shown. In short, it runs like this:
as §1

Another assay addresses CRX (Homo sapiens, UniProt O43186 1-299). The settings on record: protein: recombinant; tags: N-terminal GST; dsDNA, one strand shown. The gist of the method: as §1
A further assay addresses ETV1 (Homo sapiens, UniProt P50549 1-477). The settings on record: protein: recombinant; tags: N-terminal GST; dsDNA, one strand shown. The gist of the method:
as §1

Sequence of ELF4 (Q99607 whole entry): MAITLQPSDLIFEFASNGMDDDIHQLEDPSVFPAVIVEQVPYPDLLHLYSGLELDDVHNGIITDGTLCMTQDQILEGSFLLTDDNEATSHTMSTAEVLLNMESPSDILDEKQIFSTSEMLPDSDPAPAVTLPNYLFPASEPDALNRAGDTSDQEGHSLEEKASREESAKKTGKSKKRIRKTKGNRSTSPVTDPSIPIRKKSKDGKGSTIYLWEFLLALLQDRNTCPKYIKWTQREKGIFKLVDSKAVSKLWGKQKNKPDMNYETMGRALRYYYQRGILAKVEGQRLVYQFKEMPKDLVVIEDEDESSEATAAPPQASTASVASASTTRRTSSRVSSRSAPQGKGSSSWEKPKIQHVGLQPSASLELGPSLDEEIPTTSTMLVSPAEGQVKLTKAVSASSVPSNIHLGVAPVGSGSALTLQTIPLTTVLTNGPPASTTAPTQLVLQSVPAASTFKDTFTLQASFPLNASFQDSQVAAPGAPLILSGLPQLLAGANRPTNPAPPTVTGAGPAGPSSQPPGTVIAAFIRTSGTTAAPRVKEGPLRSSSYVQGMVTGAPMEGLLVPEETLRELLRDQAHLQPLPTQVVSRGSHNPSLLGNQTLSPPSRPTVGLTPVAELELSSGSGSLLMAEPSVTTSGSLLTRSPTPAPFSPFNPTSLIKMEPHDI
Sequence of CRX (O43186 whole entry): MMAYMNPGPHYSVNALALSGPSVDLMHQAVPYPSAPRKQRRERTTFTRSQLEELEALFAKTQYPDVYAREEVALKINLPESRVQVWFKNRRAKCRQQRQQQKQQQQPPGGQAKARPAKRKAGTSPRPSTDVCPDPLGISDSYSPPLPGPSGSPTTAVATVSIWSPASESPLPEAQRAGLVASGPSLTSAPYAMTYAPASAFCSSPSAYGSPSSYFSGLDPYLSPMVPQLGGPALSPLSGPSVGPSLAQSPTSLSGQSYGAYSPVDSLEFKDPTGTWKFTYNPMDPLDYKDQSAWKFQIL
Sequence of ELF1 (P32519 whole entry): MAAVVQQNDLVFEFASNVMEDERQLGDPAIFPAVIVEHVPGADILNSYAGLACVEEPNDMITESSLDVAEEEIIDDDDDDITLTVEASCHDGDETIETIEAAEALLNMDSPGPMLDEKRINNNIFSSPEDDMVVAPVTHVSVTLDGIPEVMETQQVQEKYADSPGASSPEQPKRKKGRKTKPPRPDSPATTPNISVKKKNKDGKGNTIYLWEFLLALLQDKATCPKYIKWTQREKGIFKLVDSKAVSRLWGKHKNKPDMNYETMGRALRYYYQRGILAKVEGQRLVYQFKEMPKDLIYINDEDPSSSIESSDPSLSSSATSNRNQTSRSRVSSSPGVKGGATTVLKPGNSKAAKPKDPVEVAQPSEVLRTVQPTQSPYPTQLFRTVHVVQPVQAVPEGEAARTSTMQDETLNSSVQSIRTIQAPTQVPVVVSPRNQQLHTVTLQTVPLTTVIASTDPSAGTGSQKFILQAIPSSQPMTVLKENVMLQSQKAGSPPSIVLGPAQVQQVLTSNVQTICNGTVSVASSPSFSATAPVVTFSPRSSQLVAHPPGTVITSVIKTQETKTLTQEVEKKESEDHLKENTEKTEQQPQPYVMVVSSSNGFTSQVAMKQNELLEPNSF
Sequence of ETV1 (P50549 whole entry): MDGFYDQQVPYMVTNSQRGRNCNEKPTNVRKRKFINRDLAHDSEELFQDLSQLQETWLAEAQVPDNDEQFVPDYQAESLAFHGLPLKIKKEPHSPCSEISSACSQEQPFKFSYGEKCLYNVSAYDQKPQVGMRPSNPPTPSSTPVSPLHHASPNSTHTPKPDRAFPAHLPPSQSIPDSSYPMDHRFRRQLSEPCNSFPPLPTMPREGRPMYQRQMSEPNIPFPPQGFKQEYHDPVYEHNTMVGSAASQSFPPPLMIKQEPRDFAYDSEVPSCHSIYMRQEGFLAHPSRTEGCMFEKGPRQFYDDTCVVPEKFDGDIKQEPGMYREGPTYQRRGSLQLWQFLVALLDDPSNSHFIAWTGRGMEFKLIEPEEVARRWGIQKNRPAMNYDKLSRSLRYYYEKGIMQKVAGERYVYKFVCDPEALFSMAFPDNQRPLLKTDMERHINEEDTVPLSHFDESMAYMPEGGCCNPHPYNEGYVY
Sequence of HSF1 (Q00613 whole entry): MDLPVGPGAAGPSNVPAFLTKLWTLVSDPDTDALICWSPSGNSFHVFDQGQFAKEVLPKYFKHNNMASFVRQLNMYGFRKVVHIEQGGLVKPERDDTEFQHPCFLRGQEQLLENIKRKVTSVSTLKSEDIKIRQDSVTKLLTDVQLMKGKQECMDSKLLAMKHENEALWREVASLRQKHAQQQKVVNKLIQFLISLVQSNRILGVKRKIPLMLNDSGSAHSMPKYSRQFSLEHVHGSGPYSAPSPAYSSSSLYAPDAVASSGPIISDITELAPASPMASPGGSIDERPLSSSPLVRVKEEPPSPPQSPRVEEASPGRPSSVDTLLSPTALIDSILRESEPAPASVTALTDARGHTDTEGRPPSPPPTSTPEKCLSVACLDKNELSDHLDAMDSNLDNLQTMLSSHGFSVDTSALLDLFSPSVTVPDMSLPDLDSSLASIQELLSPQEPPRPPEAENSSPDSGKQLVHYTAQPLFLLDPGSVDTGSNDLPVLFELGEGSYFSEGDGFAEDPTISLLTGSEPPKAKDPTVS
Sequence of ETV5 (P41161 whole entry): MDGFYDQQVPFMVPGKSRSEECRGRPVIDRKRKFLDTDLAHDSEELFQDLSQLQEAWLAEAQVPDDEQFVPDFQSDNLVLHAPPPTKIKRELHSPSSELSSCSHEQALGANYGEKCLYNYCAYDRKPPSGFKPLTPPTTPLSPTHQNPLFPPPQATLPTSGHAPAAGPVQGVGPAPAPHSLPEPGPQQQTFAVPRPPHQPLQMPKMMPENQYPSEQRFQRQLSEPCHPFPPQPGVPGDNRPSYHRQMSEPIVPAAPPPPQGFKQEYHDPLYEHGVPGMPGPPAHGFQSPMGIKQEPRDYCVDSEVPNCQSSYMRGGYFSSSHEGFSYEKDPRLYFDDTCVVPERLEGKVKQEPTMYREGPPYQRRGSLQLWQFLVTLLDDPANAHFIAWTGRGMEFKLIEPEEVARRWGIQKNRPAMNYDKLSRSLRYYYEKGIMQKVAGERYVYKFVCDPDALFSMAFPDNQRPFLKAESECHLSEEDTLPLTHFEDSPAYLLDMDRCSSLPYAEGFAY
Sequence of SPIB (Q01892 whole entry): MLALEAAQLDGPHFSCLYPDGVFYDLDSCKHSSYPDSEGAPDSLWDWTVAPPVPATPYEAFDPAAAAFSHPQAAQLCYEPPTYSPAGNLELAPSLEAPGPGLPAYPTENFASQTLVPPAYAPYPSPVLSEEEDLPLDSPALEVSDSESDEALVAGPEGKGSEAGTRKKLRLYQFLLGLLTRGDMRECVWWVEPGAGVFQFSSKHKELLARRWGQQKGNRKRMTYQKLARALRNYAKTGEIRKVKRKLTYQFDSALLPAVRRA

As for TGGAAA, the binding signal with FLI1 is 1.09 fold enrichment (6-mer frequency, TF over GST control); with ELK1, 1.12 fold enrichment (6-mer frequency, TF over GST control); with GABPA, 1.19 fold enrichment (6-mer frequency, TF over GST control); in the assay with ERG, 1.11 fold enrichment (6-mer frequency, TF over GST control); with ELF1, 1.04 fold enrichment (6-mer frequency, TF over GST control); in the assay with EHF, 1.1 fold enrichment (6-mer frequency, TF over GST control). Also, the binding signal is 1.16 fold enrichment (6-mer frequency, TF over GST control) with SPI1; 1.17 fold enrichment (6-mer frequency, TF over GST control) with SPIB; 1.15 fold enrichment (6-mer frequency, TF over GST control) with ELK3; 1.03 fold enrichment (6-mer frequency, TF over GST control) with FEV; 1.14 fold enrichment (6-mer frequency, TF over GST control) in the assay with ETV5; 2.23 fold enrichment (6-mer frequency, TF over GST control) with HSF1. The binding signal in the assay with SPIC was 1.17 fold enrichment (6-mer frequency, TF over GST control); with ELF4, 1.12 fold enrichment (6-mer frequency, TF over GST control); in the assay with ELF3 it was 1.15 fold enrichment (6-mer frequency, TF over GST control); with CRX, 1.23 fold enrichment (6-mer frequency, TF over GST control); in the assay with ETV1, 1.11 fold enrichment (6-mer frequency, TF over GST control).
